The results in this text go back to PubChem BioAssay (EPA / NIEHS).

Structures are written as SMILES. Where a structure was tested more than once in an assay, its records may differ in their call. Active and inactive are the calls of the source. How the source made its calls: active means hit-call score of the fitted dose curve at least 0.9, where 1 is the maximum; inactive means score below 0.9.

Assay [1] can be described thus: ATG_E_Box_CIS: Attagene CIS-FACTORIAL HepG2 Assay for human Enhancer Box (E-box) (AID 2282936). The conditions noted are these: HepG2 E-box cis-reporter transcription, actives raise or lower the signal. In short, it runs like this:
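Endogenous transcription factor activity was sensed in human HepG2 liver cells through transfected cis-promoter reporter units. After 24 h of dosing, total RNA was reverse-transcribed and reporter cDNA resolved by capillary electrophoresis.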

A short description of assay [2]: ATG_M_61_CIS: Attagene CIS-FACTORIAL HepG2 Assay for M61 Transcription Factor (Internal Marker) (AID 2282937). The following applies: HepG2 Attagene CIS-FACTORIAL M61 internal marker reporter; actives raise or lower the signal. In short, it runs like this:
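Using transiently transfected HepG2 liver cells, reporter transcript levels were assessed 24 h post-dosing by RT-PCR and capillary electrophoresis. Changes in either direction were fitted relative to DMSO controls.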

Assay [3] in a line: ATG_M_19_CIS: Attagene CIS-FACTORIAL HepG2 Assay for M19 Transcription Factor (Internal Marker) (AID 2282939). The following applies: HepG2 Attagene CIS-FACTORIAL M19 internal marker reporter; actives raise or lower the signal. In short, it runs like this: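 HepG2 cells transiently transfected with cis-regulated multiple reporter transcription units were dosed for 24 h; reporter mRNA was quantified by RT-PCR, 6-FAM primer-extension labelling, HpaI digestion and capillary electrophoresis, with bidirectional fitting against DMSO baseline.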

Assay [4] is described as follows: ATG_Ets_CIS: Attagene CIS-FACTORIAL HepG2 Assay for human Erythroblast Transformation Specific (ETS) (AID 2282941). The following applies: HepG2 ETS cis-reporter transcription; AC50: actives raise or lower the signal unless noted; outcome: actives raise or lower the signal unless noted. In short, it runs like this:
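Cis-regulated reporter mRNA induction in HepG2 (transient transfection), 24 h exposure, RT-PCR plus capillary electrophoresis detection; DMSO serves as negative control and baseline.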

Assay [5] addresses Hepatocyte nuclear factor 3-beta (Homo sapiens) (UniProt Q9Y261). In words: ATG_FoxA2_CIS: Attagene CIS-FACTORIAL HepG2 Assay for human Forkhead box A2 (FOXA2) (AID 2282942). The conditions noted are these: HepG2 cis-reporter transcription factor activity, 24 h; actives raise or lower the signal. In short, it runs like this:
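Fluorescence signal of reporter cDNA fragments, separated by capillary electrophoresis, reflects endogenous transcription factor activity in transfected HepG2 after 24 h. Both increases and decreases fitted against DMSO.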

Assay [6] can be described thus: ATG_FoxO_CIS: Attagene CIS-FACTORIAL HepG2 Assay for human Forkhead box O (FoxO) (AID 2282943). The following applies: HepG2 Attagene cis-reporter, FoxO element, mRNA; actives raise or lower the signal. In short, it runs like this:
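Values reflect reporter mRNA induction or loss in HepG2 cells 24 h post-dosing, fitted bidirectionally with DMSO as negative control and baseline. Detection used RT-PCR and fluorescence capillary electrophoresis.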

A short description of assay [7]: ATG_GATA_CIS: Attagene CIS-FACTORIAL HepG2 Assay for human GATA Binding Protein (AID 2282944). The following applies: HepG2 GATA cis-element reporter, Attagene multiplex mRNA; actives raise or lower the signal. In short, it runs like this: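 HepG2 cells transiently transfected with multiplexed cis-element reporter units reflecting endogenous transcription factor activity; reporter mRNA measured after 24 h dosing by RT-PCR, 6-FAM labeling, HpaI digestion and capillary electrophoresis. Bidirectional fitting versus DMSO baseline.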

A short description of assay [8]: ATG_GLI_CIS: Attagene CIS-FACTORIAL HepG2 Assay for human Zinc Finger Protein GLI1 (AID 2282945). The following applies: HepG2, Attagene cis-factorial reporter mRNA, GLI element; actives raise or lower the signal. In short, it runs like this: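 HepG2 cells transiently transfected with cis-promoter multiplexed reporter units report endogenous transcription factor activity. After 24 h chemical exposure, reporter mRNA was quantified by RT-PCR, 6-FAM labelling, HpaI digestion and capillary electrophoresis, with bidirectional fitting against DMSO.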

Assay [9] addresses Bile acid receptor (Homo sapiens) (UniProt Q96RI1). In words: ATG_IR1_CIS: Attagene CIS-FACTORIAL HepG2 Assay for human Nuclear Receptor Subfamily 1 Group H Member 4 (NR1H4), IR1 submotif (AID 2282946). The following applies: IR1 reporter transcription, actives raise or lower the signal. In short, it runs like this: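 Readout: reporter transcript levels by RT-PCR with fluorescent capillary electrophoresis, from HepG2 cells transiently transfected with multiplexed cis-regulated reporters and dosed 24 h. Gain- or loss-of-signal fitted versus DMSO negative control.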

Assay [10] is described as follows: ATG_GRE_CIS: Attagene CIS-FACTORIAL HepG2 Assay for human Glucocorticoid Response Elements (GRE) (AID 2282947). The conditions noted are these: HepG2 GRE cis-reporter, Attagene multiplex mRNA; AC50: actives raise or lower the signal unless noted; outcome: actives raise or lower the signal unless noted. In short, it runs like this: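 Cells (HepG2) bearing transfected cis-promoter reporter transcription units were treated with chemical for 24 hours. Reporter mRNA was measured via RT-PCR with capillary electrophoresis, and activity was fitted in both directions relative to DMSO.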

A short description of assay [11]: ATG_ISRE_CIS: Attagene CIS-FACTORIAL HepG2 Assay for human Interferon Regulatory Factor 1 (IRF1) binding to an Interferon-Stimulated Response Element (ISRE) (AID 2282948). The following applies: HepG2 ISRE cis-reporter (Attagene), mRNA transcription readout; actives raise or lower the signal. In short, it runs like this: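 Multiplexed mRNA reporter readout in human liver HepG2 cells: cis-element-driven reporters transfected, compound added for 24 h, transcripts amplified, fluorescently labelled and sized by capillary electrophoresis; curve fitting bidirectional against DMSO.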

Assay [12] in a line: ATG_M_32_CIS: Attagene CIS-FACTORIAL HepG2 Assay for M32 Transcription Factor (Internal Marker) (AID 2282949).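 Further: background control marker of the multiplexed CIS panel rather than a real target.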 The following applies: HepG2 Attagene cis-factorial M32 reporter, mRNA; actives raise or lower the signal. In outline:
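HepG2 transfectants (cis-regulated reporter transcription units) dosed 24 h. Reporter mRNA by RT-PCR plus CE, analysed as gain or loss relative to DMSO.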

Assay [13] can be described thus: ATG_M_06_CIS: Attagene CIS-FACTORIAL HepG2 Assay for M06 Transcription Factor (Internal Marker) (AID 2282950). The following applies: HepG2 Attagene CIS-FACTORIAL M06 internal marker reporter; actives raise or lower the signal. In short, it runs like this:
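HepG2 cells transiently transfected with cis-regulated multiple reporter transcription units were exposed to chemical for 24 h; reporter mRNA was quantified by RT-PCR, 6-FAM primer labelling, HpaI digestion and capillary electrophoresis, fitted bidirectionally against DMSO.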

Assay [14] has as its target Hypoxia-inducible factor 1-alpha (Homo sapiens) (UniProt Q16665). The experiment in a line: ATG_HIF1a_CIS: Attagene CIS-FACTORIAL HepG2 Assay for human Hypoxia Inducible Factor 1 (HIF1A) (AID 2282951). The conditions noted are these: HepG2 Attagene cis-factorial HIF1a reporter transcription; actives raise or lower the signal. In short, it runs like this: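 Endogenous-TF cis reporter readout, human HepG2 cells, 24 h incubation; mRNA detected via RT-PCR and capillary electrophoresis fluorescence; DMSO-normalised bidirectional fitting.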

Assay [15] concerns the target Hepatocyte nuclear factor 6 (Homo sapiens) (UniProt Q9UBC0). The experiment in a line: ATG_HNF6_CIS: Attagene CIS-FACTORIAL HepG2 Assay for human Hepatocyte Nuclear Factor 6 (HNF6) (AID 2282952). The conditions noted are these: HepG2 Attagene cis-factorial HNF6 reporter transcription; actives raise or lower the signal. In short, it runs like this: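 Readout: fluorescent reporter-transcript fragments resolved by capillary electrophoresis after RT-PCR, reflecting endogenous factor activity in transfected HepG2. Exposure 24 h. Gain or loss of signal fitted bidirectionally against DMSO.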

For assay [16], the target named is Heat shock factor protein 1 (Homo sapiens) (UniProt Q00613). In words: ATG_HSE_CIS: Attagene CIS-FACTORIAL HepG2 Assay for human Heat Shock Transcription Factor 1 (HSE) (AID 2282953). The following applies: HepG2 HSE cis-reporter, Attagene RNA transcription; actives raise or lower the signal. In outline: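 HepG2 cells transiently transfected with multiple reporter transcription units under cis-regulatory promoter control, measuring endogenous transcription factor activity. After 24 h chemical exposure, reporter mRNA quantified by RT-PCR, fluorescent labelling, HpaI digestion and capillary electrophoresis; bidirectional fit versus DMSO.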
Heat shock factor protein 1 (Homo sapiens), sequence (Q00613 whole entry, looked up): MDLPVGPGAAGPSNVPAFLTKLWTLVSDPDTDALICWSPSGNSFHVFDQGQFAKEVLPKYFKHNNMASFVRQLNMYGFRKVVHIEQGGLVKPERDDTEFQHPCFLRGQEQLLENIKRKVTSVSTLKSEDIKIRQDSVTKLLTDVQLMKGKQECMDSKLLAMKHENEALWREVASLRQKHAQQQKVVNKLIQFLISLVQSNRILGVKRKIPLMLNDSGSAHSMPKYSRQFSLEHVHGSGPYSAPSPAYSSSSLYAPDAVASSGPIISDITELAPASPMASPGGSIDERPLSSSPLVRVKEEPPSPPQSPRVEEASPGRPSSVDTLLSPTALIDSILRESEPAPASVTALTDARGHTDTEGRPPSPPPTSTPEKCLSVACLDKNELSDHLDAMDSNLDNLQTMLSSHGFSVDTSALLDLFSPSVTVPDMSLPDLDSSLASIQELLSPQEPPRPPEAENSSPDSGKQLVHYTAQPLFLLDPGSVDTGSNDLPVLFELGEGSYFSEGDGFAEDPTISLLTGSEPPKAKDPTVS

Assay [17] can be described thus: ATG_MRE_CIS: Attagene CIS-FACTORIAL HepG2 Assay for human Metal Responsive Element (MRE) (AID 2282954). The conditions noted are these: HepG2 MRE cis-reporter transcription, Attagene multiplex; actives raise or lower the signal. In short, it runs like this: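 Cells were transfected with cis-promoter reporter transcription units, then dosed for 24 h. RNA was reverse-transcribed, amplified, fluorescently labelled and resolved by capillary electrophoresis, and activity was fitted in both directions relative to DMSO.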

The nature of assay [18]: ATG_PBREM_CIS: Attagene CIS-FACTORIAL HepG2 Assay for human Phenobarbital-responsive Enhancer Module (PBREM) (AID 2282955). The conditions noted are these: HepG2 PBREM cis-reporter, Attagene multiplexed transcription; actives raise or lower the signal. In outline: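 Readout: reporter mRNA, fluorescent RT-PCR fragments separated by capillary electrophoresis. System: HepG2 transiently transfected with cis-regulated reporter units. Exposure: 24 h. Analysis: bidirectional, DMSO baseline.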

Assay [19] in a line: ATG_EGR_CIS: Attagene CIS-FACTORIAL HepG2 Assay for human Early Growth Response 1 (EGR1) (AID 2282938). The conditions noted are these: HepG2 Attagene CIS-FACTORIAL EGR reporter mRNA; actives raise or lower the signal. In short, it runs like this: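 Fluorescent capillary-electrophoresis signal of reporter cDNA fragments serves as read-out. HepG2 cells bear transiently transfected cis-promoter reporter units and are exposed 24 h; gain- or loss-of-signal is fitted against DMSO.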

Assay [20] is described as follows: ATG_ERE_CIS: Attagene CIS-FACTORIAL HepG2 Assay for Estrogen Response Element (ERE) (AID 2282940). The following applies: HepG2 ERE cis-reporter, Attagene RNA transcript; actives raise or lower the signal. In short, it runs like this: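 HepG2 cells transiently transfected with cis-promoter-driven multiplexed reporter transcription units report endogenous TF activity. After 24 h compound exposure, reporter mRNA is quantified by RT-PCR with capillary electrophoresis fluorescence; bidirectional fitting versus DMSO baseline.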

Hypoxia-inducible factor 1-alpha (Homo sapiens), sequence (Q16665 whole entry, looked up): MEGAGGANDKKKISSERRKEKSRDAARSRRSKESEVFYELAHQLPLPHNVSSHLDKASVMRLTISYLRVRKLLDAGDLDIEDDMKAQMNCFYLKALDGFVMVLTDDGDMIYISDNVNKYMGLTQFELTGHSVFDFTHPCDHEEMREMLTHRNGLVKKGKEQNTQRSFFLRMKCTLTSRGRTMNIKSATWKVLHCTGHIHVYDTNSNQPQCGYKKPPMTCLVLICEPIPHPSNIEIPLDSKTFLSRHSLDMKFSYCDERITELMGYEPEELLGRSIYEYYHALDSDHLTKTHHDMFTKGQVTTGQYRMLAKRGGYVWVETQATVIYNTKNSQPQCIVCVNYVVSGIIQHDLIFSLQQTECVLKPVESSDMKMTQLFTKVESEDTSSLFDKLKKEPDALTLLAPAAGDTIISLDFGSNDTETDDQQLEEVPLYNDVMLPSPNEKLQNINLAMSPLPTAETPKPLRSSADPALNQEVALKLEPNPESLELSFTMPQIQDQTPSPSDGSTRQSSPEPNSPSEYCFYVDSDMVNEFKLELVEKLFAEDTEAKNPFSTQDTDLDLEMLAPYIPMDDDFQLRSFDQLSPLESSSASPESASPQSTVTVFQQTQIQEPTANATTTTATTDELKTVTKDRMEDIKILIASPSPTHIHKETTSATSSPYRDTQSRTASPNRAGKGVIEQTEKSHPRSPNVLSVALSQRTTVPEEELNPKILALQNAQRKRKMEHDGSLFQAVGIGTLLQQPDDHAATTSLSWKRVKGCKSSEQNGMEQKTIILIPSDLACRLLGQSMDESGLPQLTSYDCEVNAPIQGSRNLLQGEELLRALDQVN
Hepatocyte nuclear factor 6 (Homo sapiens), sequence (Q9UBC0 whole entry, looked up, the tested form may be a part): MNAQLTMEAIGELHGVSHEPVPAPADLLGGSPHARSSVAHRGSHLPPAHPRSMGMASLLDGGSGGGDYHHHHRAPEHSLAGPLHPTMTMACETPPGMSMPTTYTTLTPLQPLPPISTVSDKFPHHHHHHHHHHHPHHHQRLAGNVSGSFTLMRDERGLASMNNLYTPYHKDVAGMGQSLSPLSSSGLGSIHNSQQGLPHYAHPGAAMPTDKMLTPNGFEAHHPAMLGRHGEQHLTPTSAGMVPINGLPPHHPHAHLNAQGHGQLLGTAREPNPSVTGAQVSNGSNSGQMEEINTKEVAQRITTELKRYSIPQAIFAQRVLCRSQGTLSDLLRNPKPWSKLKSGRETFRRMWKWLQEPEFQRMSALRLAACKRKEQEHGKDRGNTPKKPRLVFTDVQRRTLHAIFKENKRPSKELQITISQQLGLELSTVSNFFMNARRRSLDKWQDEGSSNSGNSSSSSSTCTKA
Hepatocyte nuclear factor 3-beta (Homo sapiens), sequence (Q9Y261 whole entry, looked up, the tested form may be a part): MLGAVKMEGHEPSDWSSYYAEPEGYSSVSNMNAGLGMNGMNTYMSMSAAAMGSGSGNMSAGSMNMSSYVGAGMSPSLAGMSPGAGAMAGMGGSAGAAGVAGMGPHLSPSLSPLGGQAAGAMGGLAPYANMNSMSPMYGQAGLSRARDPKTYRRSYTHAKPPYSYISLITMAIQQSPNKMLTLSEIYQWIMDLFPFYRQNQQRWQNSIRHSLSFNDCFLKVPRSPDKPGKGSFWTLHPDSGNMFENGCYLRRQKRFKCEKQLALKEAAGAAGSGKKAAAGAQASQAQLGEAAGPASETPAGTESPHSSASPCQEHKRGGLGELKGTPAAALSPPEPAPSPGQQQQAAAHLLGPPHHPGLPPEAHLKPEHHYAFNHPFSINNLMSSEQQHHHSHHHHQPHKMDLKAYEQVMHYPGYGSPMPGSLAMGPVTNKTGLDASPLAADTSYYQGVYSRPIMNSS
Bile acid receptor (Homo sapiens), sequence (Q96RI1 whole entry, looked up): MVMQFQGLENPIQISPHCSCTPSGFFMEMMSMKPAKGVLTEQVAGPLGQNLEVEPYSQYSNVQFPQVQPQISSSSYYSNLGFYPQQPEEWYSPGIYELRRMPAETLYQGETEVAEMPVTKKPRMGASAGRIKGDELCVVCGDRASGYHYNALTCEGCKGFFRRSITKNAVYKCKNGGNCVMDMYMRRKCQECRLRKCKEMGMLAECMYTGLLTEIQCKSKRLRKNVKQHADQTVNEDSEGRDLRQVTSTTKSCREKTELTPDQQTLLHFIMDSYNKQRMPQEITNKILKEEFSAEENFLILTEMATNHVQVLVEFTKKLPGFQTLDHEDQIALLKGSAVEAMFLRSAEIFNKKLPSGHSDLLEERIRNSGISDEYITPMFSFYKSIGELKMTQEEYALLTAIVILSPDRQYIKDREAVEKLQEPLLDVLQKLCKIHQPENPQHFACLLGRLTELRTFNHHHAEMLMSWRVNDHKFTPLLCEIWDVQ

For orientation: AC50 means the midpoint of the concentration-response curve, whichever way the signal moves. For the compound `CCCCCCCCCCCC[N+](C)(C)Cc1ccccc1`, the AC50 in assay [1] is 12.4 µM (active); in assay [4], 11.1 µM (active); in [8], 16.7 µM (active); in assay [12], 20.3 µM (active); in [15], 17.6 µM (active); in [16], 18.7 µM (active). In addition, the outcome in assay [1], in [2], in [3], in assay [4], in assay [5] and in [6] was inactive. Also, the result in assay [7], in assay [8], in assay [9], in assay [10], in [11] and in assay [12] was inactive. The call in assay [13], in assay [14], in [15], in assay [16], in assay [17] and in assay [18] was inactive.

As for `C=CC(=O)OCCC(F)(F)C(F)(F)C(F)(F)C(F)(F)C(F)(F)C(F)(F)F`, the result in assay [1], in assay [2], in [19], in [3], in assay [4] and in assay [5] was inactive. The result in [6], in assay [7], in [8], in assay [9], in assay [10] and in assay [11] was inactive. Also, the result in [12], in [13], in assay [14], in [15], in [16] and in assay [17] was inactive. Besides, in assay [18], the result was inactive. For the same compound, in assay [20], the AC50 was 30.9 µM (active).

Consider `O=S(=O)(c1ccc(OCc2ccccc2)cc1)c1ccccc1O`, for which the result in assay [1], in [2], in assay [3], in [20], in [5] and in assay [12] was inactive. Besides, in [13], the compound was classed as inactive. Also, the AC50 in assay [19] was 33.4 µM (active); in assay [4], 33.4 µM (active); in assay [6], 50.8 µM (active); in [7], 55.4 µM (active); in assay [8], 51.1 µM (active); in [9], 56 µM (active). The AC50 in [10] is 42.4 µM (active); in assay [11], 48.7 µM (active); in [14] it was 33.4 µM (active); in [15], 61.3 µM (active); in assay [16], 44.2 µM (active); in assay [17], 40.9 µM (active). The AC50 in assay [18] was 24.1 µM (active).
